About 79,000 compounds went through this panel and 15% of them were active in at least one assay; those are over-represented in the sample as a whole. Activity calls are given as the source filed them. Rule as the data show it: active = growth inhibition above about 70%; inactive = the rest.
What was measured:
[1] = NCI Yeast Anticancer Drug Screen. Data for the rad50 strain (AID 155);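 also: 0% = growth of vehicle-only cultures of the same strain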; conditions: S. cerevisiae rad50 strain growth inhibition; at 50.0 µM; stronger effect = higher value
Summary of the method: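 DNA repair mutant yeast, compound exposure, growth read-out; inhibition is taken relative to vehicle.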

[2] = NCI Yeast Anticancer Drug Screen. Data for the mec2-1 strain (AID 157); conditions: S. cerevisiae mec2-1 strain, at 50.0 µM, stronger effect = higher value
Summary of the method: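 Compounds were applied to mec2-1 yeast cells. Their growth was then compared with that of vehicle-treated cultures to give growth inhibition.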

[3] = NCI Yeast Anticancer Drug Screen. Data for the sgs1 mgt1 strain (AID 161);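 also: 0% = growth of cultures given vehicle only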; conditions: S. cerevisiae sgs1 mgt1 strain, at 50.0 µM, stronger effect = higher value
Summary of the method: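 Compounds are added to genetically altered yeast, and growth is compared with cultures given vehicle alone to give percent inhibition.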

[4] = NCI Yeast Anticancer Drug Screen. Data for the cln2 rad14 strain (AID 165);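 also: 0% = growth equal to vehicle treated cultures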; conditions: S. cerevisiae cln2 rad14 strain, at 50.0 µM, stronger effect = higher value
Summary of the method: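 Strain: cln2 rad14 yeast, altered in cell cycle control and DNA damage repair. Read-out: growth inhibition vs vehicle.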

[5] = NCI Yeast Anticancer Drug Screen. Data for the bub3 strain (AID 167); conditions: S. cerevisiae bub3 mutant strain, at 50.0 µM, stronger effect = higher value
Summary of the method: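 In this screen, a yeast mutant lacking normal mitotic checkpoint function is challenged with compound. Relative growth versus vehicle gives the inhibition value.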

[6] = NCI Yeast Anticancer Drug Screen. Data for the mlh1 rad18 strain (AID 175); conditions: S. cerevisiae mlh1 rad18 strain growth inhibition; at 50.0 µM; stronger effect = higher value
Summary of the method: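 A repair-deficient yeast strain is exposed to test compound, and growth is scored relative to vehicle-treated controls.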

Measured: growth inhibition

COC(=O)c1ccccc1NC(=O)C1CCCCC1=O (centres undefined)
inactive: [1] 1.55% | [2] -1.2% | [3] -0.1% | [4] -21.5% | [5] 12.3% | [6] 0.6%

O=CN1CCN(c2ccc3ccc(=O)[nH]c3n2)CC1
inactive: [1] -4.45% | [2] -24.2% | [3] 19.5% | [4] 9% | [5] -5.05% | [6] -14.2%

CSCCC(NC(=O)CCCOc1ccc(Cl)cc1C)C(=O)O (centres undefined)
inactive: [1] 1.8% | [2] -12% | [3] 3.85% | [4] -29.9% | [5] -0.9% | [6] -5.25%

CCC(C)OC(=S)S.[Cu+2] (centres undefined)
inactive: [1] -23.6% | [2] 19.4% | [3] -0.85% | [4] -4.8% | [5] -76.5% | [6] -44.9%

CC1Cc2c(cc(N)nc2Br)NC1=O (centres undefined)
inactive: [1] -10.6% | [2] -6.05% | [3] 6.95% | [4] 19.2% | [5] 3.35% | [6] 10.1%

Cc1ccc(NC(=O)OCC(F)(F)C(F)(F)C(F)(F)F)c(NC(=O)OCC(F)(F)C(F)(F)C(F)(F)F)c1
inactive: [1] -9.15% | [2] -12.1% | [3] -8.6% | [4] -33.6% | [5] -4.05% | [6] 12.8%

COc1ccc2nccc(/C=C/CC3CCN(C(C)=O)CC3)c2c1
active: [3] 88.2% | [6] 74.8%
inactive: [1] 31.8% | [2] 29.4% | [4] 45.6% | [5] 31.6%

Cc1ccc(Sc2cccc3c2C(=O)c2c(Sc4ccc(C)cc4)cccc2C3=O)cc1
inactive: [1] -18.9% | [2] 9.05% | [3] -24.5% | [4] -12.4% | [5] -2.7% | [6] -11.3%

Cn1c(=O)c2c(ncn2CC(=O)O)n(C)c1=O
inactive: [1] -3.9% | [2] -28.1% | [3] -8.5% | [4] 6.7% | [5] -13.8% | [6] 19.9%

CC1(C)OC(=C(C#N)C#N)C(C#N)=C1/C=C/c1ccncc1
inactive: [1] 25.7% | [2] 29.4% | [3] 19.8% | [4] 18.2% | [5] 31.5% | [6] -2.45%

Nc1nc2cc(Cl)c(O)cc2o1
inactive: [1] -3.25% | [2] -11.6% | [3] -3.5% | [4] -6.7% | [5] -3.55% | [6] -7.9%

COc1ccc(OC)c(NC(=O)C(=O)C(C(=O)c2ccccc2F)C2OC(=O)c3ccccc32)c1 (centres undefined)
inactive: [1] -15.6% | [2] -20.2% | [3] -27.9% | [4] -15.8% | [5] -60.2% | [6] -41.2%

CN(CCO)CC(O)Cn1cnc2ncnc(N)c21 (centres undefined)
inactive: [1] 21.2% | [2] 12% | [3] 28.7% | [4] 13.4% | [5] 7% | [6] 33.5%

CC(=O)c1ccccc1NC(=O)C(=O)C(C(=O)c1ccccc1-c1ccccc1)C1OC(=O)c2ccccc21 (centres undefined)
inactive: [1] 25% | [2] 2.95% | [3] 8.3% | [4] -49.8% | [5] -1.35% | [6] 11.3%

COc1cc(C=O)cc(NC(C)=O)c1OC(C)=O
inactive: [1] 6.55% | [2] 0.3% | [3] 4.85% | [4] -4.85% | [5] 24.9% | [6] 9.95%

C=C(C)[C@@H]1CC[C@]2(C)CC[C@]3(C)[C@H](CC[C@@H]4[C@@]5(C)CC[C@H](O)C(C)(C)[C@@H]5CC[C@]43C)[C@@H]12
inactive: [1] -2.75% | [2] -4.95% | [3] -11.3% | [4] -10.4% | [5] -6.05% | [6] -11.3%

CCOC(=O)c1c(C)[nH]c(=S)c(C#N)c1-c1cccc2ccccc12
inactive: [1] -10% | [2] 9.45% | [3] 38% | [4] -12.6% | [5] 17.8% | [6] -31.3%

C=CCCN=C(SC)SC
inactive: [1] 3.8% | [2] 20.9% | [3] 16.2% | [4] -11.1% | [5] -0.9% | [6] 4.4%

COC(=O)C(Cc1nc2ccccc2[nH]c1=O)C(=O)C(=O)Nc1ccc([N+](=O)[O-])cc1[N+](=O)[O-] (centres undefined)
inactive: [1] 7.25% | [2] 22.7% | [3] 4.45% | [4] 0.2% | [5] 18.1% | [6] 13.1%

COc1nc(OC)c2[nH]cnc2n1
inactive: [1] 17.6% | [2] 15.3% | [3] 13.1% | [4] -38.7% | [5] -1.35% | [6] 14.7%

COc1ccc(/C=C2\C=Cc3ccccc32)cc1OC
inactive: [1] -21.8% | [2] -6% | [3] 0.7% | [4] 13.4% | [5] 10.7% | [6] 4.75%

COc1ccc(C2=NOC(c3ccc(OC)cc3)C2)cc1 (centres undefined)
inactive: [1] -6.85% | [2] -18.3% | [3] -7.25% | [4] -13.8% | [5] 6.05% | [6] 9.55%

Clc1ccc(-c2nc3ccccc3cc2N2CCOCC2)cc1
inactive: [2] 52% | [3] 47.9% | [4] 49.7% | [5] 39.5%
active: [1] 70.5% | [6] 82.5%

CC(=O)N(C)Cc1c(O)ccc2ccccc12
inactive: [1] -7.25% | [2] -21.2% | [3] -9.9% | [4] -9.4% | [5] -2.25% | [6] 12.7%

Cn1c(=O)c2c(ncn2CCCCn2ccnc2[N+](=O)[O-])n(C)c1=O
inactive: [1] -30.1% | [2] -3.95% | [3] -14.9% | [4] 7.3% | [5] -1.25% | [6] -5.35%

CCCNC(=O)Nc1ccc(OCC)cc1
inactive: [1] 0.1% | [2] -11.3% | [3] -14.8% | [4] -36.8% | [5] 2.2% | [6] 5.5%

O=[N+]([O-])c1ccc(N/N=C/CCCCO)c([N+](=O)[O-])c1
inactive: [1] 13.3% | [2] -4.65% | [3] -0.6% | [4] -30.6% | [5] 9.85% | [6] -5.8%

CSCCCNC(=O)NS(=O)(=O)c1ccc(C)cc1
inactive: [1] 6.55% | [2] -1.35% | [3] 8.95% | [4] 7.75% | [5] 6.6% | [6] 2.85%

CN(C)c1ccc(/C=C(\C#N)c2ccc(F)cc2F)cc1
inactive: [1] 0.4% | [2] -2.75% | [3] -3.4% | [4] -9.05% | [5] -5.25% | [6] -23.9%

C[Si](C)(C)COC(N)=O
inactive: [1] -5.5% | [2] 10.8% | [3] -12.4% | [4] 8.1% | [5] 9.4% | [6] 0.45%

Cc1nnc(-c2cn(C3OC(CO)C(O)C3O)c3ncnc(N)c23)nc1C (centres undefined)
inactive: [1] 6.2% | [2] 15.9% | [3] 1% | [4] 0% | [5] -4.1% | [6] 8.9%

O=[N+]([O-])c1ccc(N=Cc2ccccc2)cc1
inactive: [1] 1.95% | [2] -30.6% | [3] 12.9% | [4] 3.75% | [5] 16.5% | [6] 5.8%

CCC(C)C(O)CC (centres undefined)
inactive: [1] -9.5% | [2] -8.55% | [3] 2.3% | [4] 19.4% | [5] 7.6% | [6] -16.2%

O=C1CCSc2nc(-c3ccc4c(c3)OCO4)nn21
inactive: [1] 7.2% | [2] -8.5% | [3] -13.3% | [4] 15.2% | [5] 4.6% | [6] 9.2%

Reference: PubChem BioAssay (NCI)
